DRD3 antagonist – qHTS of D3 Dopamine Receptor Antagonist: qHTS; D(3) dopamine receptor (Homo sapiens), P35462; D3R cells, DiscoveRx beta-arrestin luminescence, antagonist mode; hits give low values; max response, negative = inhibition, %; hit rate 2.5% among 360,000; in the data active = max response below about -50%; inconclusive = no clear call, values can overlap the other calls
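Cells expressing the human receptor were seeded at 1500 cells/well, incubated overnight at 37 degrees C in 5% CO2, then exposed to library compounds with dopamine controls for 90 minutes at 37 degrees C before luminescent detection.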
Giardia killer – Small Molecules that selectively kill Giardia lamblia: qHTS; Giardia lamblia trophozoite viability; activity change, % at 7.66 µM, hits read low; hit rate 0.15% among 340,000; in the data active = activity change below about -80%; inconclusive = between about -30% and that limit;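 also: parasites exposed to compound for two days anaerobically before the ATP read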
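ATP-content bioluminescence gauges trophozoite survival. Cells (100/well) receive compound and incubate anaerobically for 48 hrs at 37 deg C; detection reagent follows for 15-30 min at room temperature.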
B2AR arrestin – qHTS assay of beta-arrestin-biased ligands of beta2-adrenergic receptor; Beta-2 adrenergic receptor (Homo sapiens), P07550; beta-arrestin recruitment to beta2AR, cell-based reporter; Potency, µM (top dose mostly 46.1 µM), hits mostly activators; hit rate 0.02% among 330,000; active = well fitted activation curve with a large enough effect; inconclusive = small, poorly fitted or top-dose-only effect; also: nearly all actives have a fitted effect of over 65% in size
Target sequence (P07550 whole entry, looked up): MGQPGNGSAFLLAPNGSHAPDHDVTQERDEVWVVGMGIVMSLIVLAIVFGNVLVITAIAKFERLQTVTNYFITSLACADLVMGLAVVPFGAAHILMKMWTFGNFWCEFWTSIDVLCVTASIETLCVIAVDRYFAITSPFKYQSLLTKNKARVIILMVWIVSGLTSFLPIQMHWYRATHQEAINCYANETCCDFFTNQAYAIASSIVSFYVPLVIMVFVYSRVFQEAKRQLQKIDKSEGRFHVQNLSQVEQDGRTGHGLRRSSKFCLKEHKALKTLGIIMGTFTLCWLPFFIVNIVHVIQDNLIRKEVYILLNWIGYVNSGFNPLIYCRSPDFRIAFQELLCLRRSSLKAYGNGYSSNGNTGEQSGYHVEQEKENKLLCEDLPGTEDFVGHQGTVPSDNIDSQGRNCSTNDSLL
DRD3 agonist – qHTS of D3 Dopamine Receptor Agonist: qHTS; D(3) dopamine receptor (Homo sapiens), P35462; D3R DiscoveRx beta-arrestin cells, luminescence, 90 min; max activation, %; hit rate 0.58% among 410,000; in the data active = max activation above about 30%
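Agonist-mode cell screen: cells plated at 1500/well and incubated overnight at 37 °C, then exposed to library compounds for 90 min at 37 °C. Detection reagent was added for 30–60 min at room temperature, and luminescence was read.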
Hits are given with their value; i = inactive; ? = inconclusive; nt = no result shown; ! = a repeat was not active. Shown are actives, neighbours in structure and some others; about 2.8% of the full set was active somewhere.

SMILES	DRD3 antagonist	Giardia killer	B2AR arrestin	DRD3 agonist
Oc1ccc(Cl)cc1CNCC1CCCCC1	-75.6	i	i	i
Nc1c(N(CCC2=CCCCC2)C(=O)COc2ccc(F)cc2Cl)c(=O)[nH]c(=O)n1Cc1ccccc1	-91.5	i	nt	i
c1ccc(-c2ccc(-c3nc(-c4ccccn4)no3)cc2)cc1	i	?	i	i
CC(=O)Nc1c(C)ccc2nsnc12	-77	i	i	i
C=CCn1c(SCC)nc2ccccc2c1=O	nt	i	nt	nt
CCOc1ccc(CCNC(=O)Cn2c(=O)c3cccn3c3ccc(F)cc32)cc1OCC	nt	nt	nt	i
CC(C)N(Cc1ccccc1)C(=O)CCS(=O)(=O)c1cc2c(cc1Cl)NC(=O)CO2	nt	nt	nt	i
NC(CSS(=O)(=O)O)=NCCC12CC3CC(CC(O)(C3)C1)C2	i	i	i	i
COc1ccc2sc(-c3ccc(SC)cc3)c(C#CC(C)(C)O)c2c1	i	i	i	i
COc1ccc2nc(C)cc(N/N=C/c3ccc(F)cc3)c2c1	i	-80.6	i	i
O=C(CSc1nnc(CNC(=O)c2ccccc2)o1)NCCc1ccccc1	-68	i	i	i
CCN(CC)C(=O)C1CCCN(c2ccc([N+](=O)[O-])cc2/C=N/NC(=O)c2ccc([N+](=O)[O-])cc2)C1 (stereo not drawn)	-79.2	i	i	i
Clc1ccc(OCCN2CCOCC2)cc1	i	i	i	i
CCN1CCCC1CNC(=O)c1[nH]c2ccc(OC)cc2c1C (stereo not drawn)	-61	i	i	i
COc1ccc(C(=O)CN2C(=O)N(c3ccc(C(C)=O)cc3)S(=O)(=O)c3ccccc32)cc1	nt	nt	nt	i
CC(O)CNCCCOc1cccc(Oc2ccccc2)c1 (stereo not drawn)	?	i	i	i
CC(C)(C)c1cc(CCC(=O)NNC(=S)NC(=O)c2ccccc2)cc(C(C)(C)C)c1O	-78.5	i	i	i
COc1ccc(-n2ncc(C(C)NS(=O)(=O)c3cc(F)ccc3C)c2C)cc1 (stereo not drawn)	-58	i	i	i
Cc1ccc(S(=O)(=O)Nc2cccc3cccnc23)cc1	-81	i	i	i
COc1ccc(-n2ncc(C(C)NS(=O)(=O)c3ccc(C(C)=O)cc3)c2C)cc1 (stereo not drawn)	i	i	i	i
CCn1cnc2c([N+](=O)[O-])c(NS(=O)(=O)c3ccc(C)cc3)ccc21	i	-88	i	i
C=C[C@]1(C)C[C@@H](OC(=O)CSCCN(CC)CC)[C@]2(C)[C@H](C)CC[C@]3(CCC(=O)[C@H]32)[C@@H](C)[C@@H]1O	nt	nt	nt	i
CCN(CC)C(=S)Nc1ccc(C(=O)OC)cc1	i	i	i	i
CCCOc1ccc(F)cc1-c1cc(C(=O)NCc2cccc(Cl)c2)[nH]n1	i	nt	nt	i
COc1cc(NS(=O)(=O)c2ccc(C)cc2)c2ncccc2c1	-55	i	i	i
SMILES	DRD3 antagonist	Giardia killer	B2AR arrestin	DRD3 agonist
Cc1ccc(NC(=O)Nc2nnc(SCC(=O)N3CCC(C)CC3)s2)cc1	nt	nt	nt	i
S=C(NCCc1ccccc1)N1CCN(C(=S)NCCc2ccccc2)CC1	i	i	i	i
CCOC(=O)N1CCN(CC(=O)Nc2c(C(=O)OC)[nH]c3cccc(Cl)c23)CC1	?	i	i	40
CCn1c(N2CCN(S(=O)(=O)c3ccccc3C(F)(F)F)CC2)nc2ccccc21	i	i	i	32
CCCCSc1nnc2nc(C)cc(C)n12	-57.6	i	i	i
O=C(Nc1ccc(Br)cc1)/C(=C/c1cccc([N+](=O)[O-])c1)NC(=O)C1CCCCC1	-63.5	i	i	i
Cn1cccc1/C=N/n1c(-c2ccccc2)n[nH]c1=S	-98	i	i	i
COc1ccc(C2CC(c3ccccc3)Oc3ccc(C(C)(C)C)cc32)cc1 (stereo not drawn)	nt	i	nt	nt
C(=C\c1ccccc1)/CN1CCN(c2ncnc3c2oc2ccccc23)CC1	i	i	i	40
COC(=O)c1sccc1NC(=O)COc1ccc(C)cc1	-75	i	i	i
Cc1cccc(OCCNc2cc(N3CCOCC3)ccc2[N+](=O)[O-])c1	i	i	i	i
O=C1NC[C@H](c2ccccc2)N(CCCCC2CCCCC2)C1=O	-58	nt	nt	i
CC(C)C[C@H](NC(=O)[C@H](Cc1ccccc1)n1c(=O)[nH]c2ccccc2c1=O)C(=O)N1CCC(C(=O)O)CC1	i	i	i	i
COc1ccc(-c2csc(N(CCCN(C)C)C(=O)c3cccs3)n2)cc1	-58.3	i	i	i
Cc1cccc(-c2nnn3c2nc(NCCc2ccc(S(N)(=O)=O)cc2)c2cc(Cl)ccc23)c1	nt	nt	nt	i
O=C(Nc1cccc2cccnc12)OC(Cl)(Cl)Cl	nt	i	nt	nt
O=C1NC(=S)SC1=Cc1cccs1	?	i	nt	i
CCOc1ccccc1N1CCN(C(=O)c2cc[n+]([O-])cc2)CC1	-63	i	i	i
COC(=O)c1ccccc1NC(=O)Nc1cc(C)ccn1	i	i	i	i
COC(=O)c1c(-c2cccs2)csc1NC(=O)COc1ccc(C(C)(C)C)cc1	nt	nt	nt	i
CCC(=O)N1CCN(c2ccccc2NC(=O)Cc2ccc(Cl)cc2)CC1	-74	i	i	i
Cc1nn(Cc2ccccc2)c(C)c1NC(=O)c1cc(-c2ccco2)on1	i	i	i	i
COc1cccc(-c2onc3ccc(C4(C)OCCO4)cc23)c1	i	i	i	31.8
CCN1CCC[C@H]1CNC(=O)c1c(OC)ccc(Br)c1OC	-55	i	i	i
O=C(Nc1ccc(O)c2c(=O)cc(-c3ccccc3Cl)oc12)c1ccc(Cl)c(Cl)c1	-83	i	i	i
SMILES	DRD3 antagonist	Giardia killer	B2AR arrestin	DRD3 agonist
Oc1ccc(Cl)cc1C1=Nc2ccccc2N=C(c2cccc(Br)c2)C1	nt	nt	nt	i
CCOc1ccccc1C(=O)N[C@H](C(=O)Nc1nc2c(s1)CCCC2)C(C)C	-74.2	i	i	i
CC1/C(=N/O)C(CN(C)C)C2CC1C2(C)C (stereo not drawn)	-68.7	i	i	i
C=CCN1CCCC1CNC(=O)c1cc2[nH]nnc2cc1OC (stereo not drawn)	-81	i	i	i
COc1ccc(CNc2nc3ccccc3n2CCN2CCCCC2)cc1	-64.5	i	i	i
O=C(N/N=C/c1cc(Br)cc(Br)c1O)c1cccc(S(=O)(=O)N2CCOCC2)c1	i	i	i	i
CN1C(C(=O)c2ccccc2)=C(N)c2ccccc2S1(=O)=O	i	i	i	i
CCN1C(=O)[C@@H]2[C@H](C1=O)[C@@H]1C(=O)Nc3ccccc3C(=O)N1[C@@H]2c1cccc(C)c1	i	i	i	45
O=C(N/N=C/c1cc(Cl)cc([N+](=O)[O-])c1O)c1cccc(S(=O)(=O)N2CCOCC2)c1	-93.0	i	i	i
Cc1cccc(N2CCN(S(=O)(=O)c3cc(Cl)ccc3Cl)CC2)c1C	nt	nt	nt	65
CCN(Cc1ccccc1)c1cc2c(c3c1ccn3C)C1CCC2C1 (stereo not drawn)	-55.1	nt	nt	i
Clc1ccc(Cn2cc3c(n2)-c2cc4ccccc4n2C3)cc1	nt	i	nt	nt
CCCN1C2CCCC1CC(NC(=O)c1cccc(Cl)c1)C2 (stereo not drawn)	i	i	i	i
